# Records with an inconclusive call do not appear. Unmarked numbers belong to inactive results. Calls of active or inactive are those of the source. The call rests on the fitted dose curve; in most records, active means well fitted inhibition curve with a large enough effect; inconclusive means small, poorly fitted or top-dose-only effect; inactive means no such curve, though single readings can be large or run the other way.
# Assay: Primary qHTS for inhibitors of La Crosse Virus (LACV) - induced cell death in SH-SY5Y cells (AID 1508616);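 further: top concentration of the series differs between compounds; 0% = infected DMSO wells and 100% = uninfected DMSO wells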
# Details: SH-SY5Y LACV cytopathicity rescue, ATP luminescence, 6 d; series mostly up to 4.29 µM; activity change: at the top concentration
# Excerpt: Assay Provider: Karin Peterson Ph.D.
# National Institute of Allergy and Infection Diseases, National Institute of Health
# La Crosse Virus (LACV) is a California serogroup mosquito-borne arbovirus, family Peribunyaviridae, which is an endemic pathogen in North America and can induce a rare, life-threatening neurological disease in children. LACV was first isolated in the early 1960s, from a summer "rural encephalitis" case in La Crosse, Wisconsin, USA. Since then, LACV encephalitis cases have been found in more than twenty states, with most cases in the Mississippi and Ohio River basins. The life cycle of LACV is maintained between the vector, the eastern tree-hole mosquito Aedes triseriatus, and vertebrate hosts including eastern gray squirrels (Sciurus carolinensis) and chipmunks (Tamiasstriatus grinseus). […] Most LACV infections in humans are asymptomatic or induce mild clinical symptoms of fever, headache, lethargy and vomiting. However, in some cases LACV can cause severe neuroinvasive disease, including encephalitis, meningitis, and meningoencephalitis, requiring hospitalization. To date, there is neither a licensed vaccine nor a Food and Drug Administration (FDA) approved antiviral therapy available to prevent or treat LACV encephalitis. The primary treatment for viral encephalitis is palliative care due to the lack of therapeutics. In the current study, we conducted a screen of 4,096 FDA approved and bioactive small molecules against LACV, by screening for rescue of LACV-induced cell death in SH-SY5Y cells.
# LACV-induced cytopathicity assay
# SEQUENCE No. (1,2, 3, etc.); […] (e.g., Cells, Incubation, Reagent, etc.); VALUE and DESCRIPTION.
# 1. Reagent; 2 uL; Cell solution.
# 3. Compounds; 23nL; Compound library
# 4. Reagent; 12 uL; LACV virus
# 6. Reagent; 24 uL; ATPLite (PerkinElmer)
# 7. Time; 5 min; Room temperature
# 8. Detection; Luminescence; View
# NOTES (numbers refer to sequence above)
# 1. Seed 6000 SH-SY5Y cells (ATCC CRL-2266) in 2 microL/well media (DMEM/F12 10% FBS, 1x L-Glutamine, 1x Pyruvate, 1x NEAA, 1x Pen/Strep) in 384-well assay plates (tissue culture treated, white, solid bottom).
# 2. Incubate at 37 degrees C with 5% CO2 for 24 hr.
# 3. Dispense 23 nL/well compounds in DMSO via pin transfer.
# 4. Dispense 12 microL/well of LACV (LACV/human/1978) in media at 0.01 MOI.
# 5. Incubate at for 6 days at 37C 5% CO2
# 6. Dispense 24 microL/well of ATPLite 1step Luminescence assay system (PerkinElmer).
# 7. Incubate for 5 min at room temperature.
# 8. Read luminescence signal (Viewlux plate reader, PerkinElmer). Data was normalized with DMSO control wells containing LACV as 0%, and DMSO control wells without virus as 100%.
SMILES,activity change,outcome
CC(=O)Nc1ccc(CC(=O)O)cc1,-5.71%,
CCOc1ccc(NC(C)=O)cc1,-12.5%,
CN(C)CCC[C@@]1(c2ccc(F)cc2)OCc2cc(C#N)ccc21,-13%,
CN(C)C(=O)Nc1ccc(Cl)c(Cl)c1,0.4%,
CCCN(CCC)S(=O)(=O)c1ccc(C(=O)O)cc1,0.555%,
O=C(O)CCC(=O)Nc1ccc(S(=O)(=O)Nc2nccs2)cc1,2.13%,
Cc1cc(NS(=O)(=O)c2ccc(N)cc2)nc(C)n1,2.24%,
C[N+]1(CC2COC(c3ccccc3)(C3CCCCC3)O2)CCCCC1 (stereo not given),-4.82%,
CC(C)(C)NC[C@H](O)COc1cccc2c1CCCC2=O,-12.4%,
CCCCN1C[C@H](O)[C@@H](O)[C@H](O)[C@H]1CO,28.2%,
Cc1cn([C@H]2C[C@H](F)[C@@H](CO)O2)c(=O)[nH]c1=O,25.1%,
CN(Cc1ccc(C(C)(C)C)cc1)Cc1cccc2ccccc12,-4.34%,
Nc1ccc(S(=O)(=O)NCc2ccccc2)cc1,-2.22%,
CC1CCc2c(N3CCC(O)CC3)c(F)cc3c(=O)c(C(=O)O)cn1c23 (stereo not given),18.8%,
CCc1cc(Cl)c(OC)c(C(=O)NC[C@@H]2CCCN2CC)c1O,18%,
CCNC(=O)/C=C/c1cccc(Br)c1,-1.81%,
CCCCc1cc2ccccc2c(OCCN(C)C)n1,-4.52%,
O=S(c1cc(Cl)cc(Cl)c1O)c1cc(Cl)cc(Cl)c1O,-1.6%,
Cc1cc(C)cc(OCC2CNC(=O)O2)c1 (stereo not given),40.2%,
CCOCCn1c(N2CCCN(C)CC2)nc2ccccc21,3.49%,

SMILES,activity change,outcome
Nc1nc(Cl)nc2c1ncn2[C@@H]1O[C@H](CO)[C@@H](O)[C@@H]1F,-27.9%,
CCCCCCCCCCCCCCC[C@H](O)[C@@H](N)CO,2.98%,
COc1cc(C(=O)N2CCCCCCC2)cc(OC)c1OC,18.8%,
OC1C(O)C(O)C(O)C(O)C1O (stereo not given),19%,
COc1cc(C(=O)NCc2ccc(OCCN(C)C)cc2)cc(OC)c1OC,40.9%,
NC(N)=NN=C(/C=C/c1ccc([N+](=O)[O-])o1)/C=C/c1ccc([N+](=O)[O-])o1,15.1%,
OCc1ccccn1,-5.44%,
CCOc1ccccc1C(N)=O,5.75%,
COc1ccc(C(Cl)=C(c2ccc(OC)cc2)c2ccc(OC)cc2)cc1,-0.626%,
CCCCCN=C(N)N/N=C/c1c[nH]c2ccc(OC)cc12,8.28%,
COc1ccc2c(c1)c1c3n2CCN(C)C3=NCC1,-8.84%,
CC(C)(C)NC[C@H](O)COc1nsnc1N1CCOCC1,,inactive
O=C(Oc1cccc2cccnc12)c1ccccc1,19.9%,
CCOC(=O)c1c(N)sc2c1CCN(Cc1ccccc1)C2,-4.54%,
CCc1oc2ccccc2c1C(=O)c1cc(Br)c(O)c(Br)c1,-2.39%,
CC[N+](C)(CC)CCOC(=O)C(O)(c1ccccc1)C1CCCCC1 (stereo not given),-1.91%,
O=C(O)P(=O)(O)O,9.72%,
CN1CCN(c2c(F)cc3c(=O)c(C(=O)O)cn4c3c2SCC4)CC1,-9.25%,
O=C1OC2(c3ccccc31)c1cc(Br)c(O)c(Br)c1Oc1c2cc(Br)c(O)c1Br,7.61%,
Nc1ccc(C(=O)NCC(=O)O)cc1,-3.09%,
